VDR inh = inhibitors of human vitamin D receptor; VDR-SRC2-3 peptide fluorescence polarization, 2 h; AID 504847; actives 0.93% (n = 400,000); Potency, µM, actives largely listed as inhibitors
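Inhibition of the VDR/SRC2-3 peptide interaction is quantified by fluorescence polarization. Compounds (23 nl, pintool) incubate with the reagents for 2 hours at ambient room temperature.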
Sfp inh = inhibitors of Bacillus subtilis Sfp phosphopantetheinyl transferase; Biochemical Sfp PPTase activity, qHTS; Potency, µM, usual class: inhibitors; actives 3.5% (n = 310,000); AID 1490;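 further: the enzyme is Sfp with the accession as filed and its product quenches rhodamine fluorescence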
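Step 1, compound plus 15 nM Sfp-PPTase, 15 min, room temperature. Step 2, add rhodamine-CoA (5 uM) and BHQ-2-YbbR (12.5 uM). Step 3, read 525/598 nm fluorescence at 0 and 30 min.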
ALOX12 inh = ALOX12 (human) lipoxygenase inhibition; actives 1.1% (n = 580,000); purified 12hLO, xylenol orange hydroperoxide absorbance; AID 1671190; P18054; Potency, µM (series often up to 108 µM), hits mostly inhibitors
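Purified human 12hLO (150 nM final) in 25 mM Hepes, 0.01% Triton X-100, pH 7.0 was preincubated 15 min at room temperature with compound. Then 40 uM arachidonic acid was added, 30 min. Hydroperoxide was read by Fe-XO absorbance ratio 573/405 nm.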
PLK1 PBD block = inhibitors of human PLK1 polo-box domain binding. P53350. Plk1 PBD binding of FITC phosphopeptide, fluorescence polarization. Potency, µM, actives largely listed as inhibitors. actives 2.8% (n = 360,000); further: series mostly up to about 57 µM; nearly all actives have a fitted effect of over 65% in size
Target sequence (P53350 whole entry, looked up, the tested form may be a part): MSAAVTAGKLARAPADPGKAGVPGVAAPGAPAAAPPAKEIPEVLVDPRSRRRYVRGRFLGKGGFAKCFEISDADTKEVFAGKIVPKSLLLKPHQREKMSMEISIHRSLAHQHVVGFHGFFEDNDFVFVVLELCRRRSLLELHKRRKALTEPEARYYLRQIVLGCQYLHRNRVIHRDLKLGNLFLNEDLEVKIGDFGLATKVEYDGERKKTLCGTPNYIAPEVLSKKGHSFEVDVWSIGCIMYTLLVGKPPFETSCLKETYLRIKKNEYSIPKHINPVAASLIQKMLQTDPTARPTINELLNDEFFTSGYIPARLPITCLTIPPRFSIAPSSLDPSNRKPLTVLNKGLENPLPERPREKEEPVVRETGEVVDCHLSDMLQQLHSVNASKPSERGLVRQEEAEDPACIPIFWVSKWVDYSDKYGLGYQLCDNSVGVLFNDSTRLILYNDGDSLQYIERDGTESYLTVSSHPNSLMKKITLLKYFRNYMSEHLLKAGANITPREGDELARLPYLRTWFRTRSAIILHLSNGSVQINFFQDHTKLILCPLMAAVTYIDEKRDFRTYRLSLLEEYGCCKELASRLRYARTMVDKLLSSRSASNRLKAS
Each line names hits and unclear results; the compound was inactive in the other large screens; ! = not active in a repeat. Compounds with a hit are over-represented: about 4.2% of the library has one in this group of screens. The call rests on the fitted dose curve; in most records, active means well fitted curve in the direction sought with a large enough effect; inconclusive means small, poorly fitted or top-dose-only effect, or another doubt; inactive means no such curve, though single readings can be large; an effect the other way counts as inactive or inconclusive.

CC(=O)Nc1c(NC(C)C)c2ccccc2oc1=O	none
CC1(C)CC(=O)C2=C(C1)Nc1[nH]c(=S)[nH]c(=O)c1C2c1ccccc1 (stereo not given)	Sfp inh 28.2µM, ALOX12 inh inconclusive, PLK1 PBD block inconclusive
N#Cc1c(C(F)(F)F)cc(-c2ccccc2)nc1SCC(=O)Nc1sc2c(c1C#N)CCC2	ALOX12 inh inconclusive, PLK1 PBD block 30µM
Cc1ccc([N+](=O)[O-])cc1S(=O)(=O)Nc1ccc(O)c(Sc2ncn[nH]2)c1	Sfp inh 44.7µM, ALOX12 inh inconclusive, PLK1 PBD block inconclusive
CCOC(=O)c1cc(NC(=O)CSc2nnc(CN3CCOCC3)n2C)ccc1Cl	none (no result: Sfp inh)
CCOc1ccc(NC(=O)c2c(NC(=O)c3ccccc3Br)sc3c2CCC(C)C3)cc1 (stereo not given)	VDR inh 39.8µM (no result: Sfp inh, PLK1 PBD block)
CCOC(=O)/C(=N\Nc1ccccc1)S(=O)(=O)c1ccccc1	none
BrC(=C\c1ccccc1)/C=N/Nc1ccc2nncn2n1	Sfp inh inconclusive, PLK1 PBD block inconclusive
CN1CCN(CCCNCc2cn(CCC#N)c3ccccc23)CC1	Sfp inh 56µM
Cc1ccc(N(CC(=O)NCCc2ccccc2)S(=O)(=O)c2c(C)noc2C)cc1	none
CCOc1ccccc1NC(=O)CCS(=O)(=O)c1ccc2c(c1)CCN2C(C)=O	PLK1 PBD block 21µM
CCN1/C(=C/C=C/c2sc3ccccc3[n+]2CC)Sc2ccccc21	VDR inh 7.9µM!, Sfp inh 79µM
Cc1ccccc1OCCn1cc(C(=O)C2CCCCC2)c2ccccc21	ALOX12 inh inconclusive (no result: Sfp inh, PLK1 PBD block)
COc1ccc(-c2cn3c4c(sc3n2)CCCC4)cc1	Sfp inh 79µM
CCCn1c2ccc(C)cc2c2nnc(SCCN3CCCCC3)nc21	Sfp inh inconclusive, ALOX12 inh inconclusive
Cc1cccc(C)c1NCc1n[nH]c(=S)n1-c1ccccc1	Sfp inh 79µM
O=C(Cn1c(=O)n(Cc2ccco2)c(=O)c2ccccc21)Nc1cccc(F)c1	ALOX12 inh inconclusive (no result: Sfp inh, PLK1 PBD block)
CC(=O)N1c2ccc(S(=O)(=O)NCC3CCC(C(=O)Nc4ncccc4C)CC3)cc2CC1C (stereo not given)	VDR inh inconclusive, PLK1 PBD block 21µM
COc1cc(N=Nc2ccc(Br)cc2)cc(C=O)c1O	ALOX12 inh 3.2µM, PLK1 PBD block 27µM (no result: VDR inh, Sfp inh)
NCCC[C@@H](CC(=O)N[C@@H]1CCNC[C@H]1C(=O)N[C@H](CC(=O)N[C@@H](CCC(=O)O)CC(=O)O)Cc1ccccc1)NC(=O)C[C@H](Cc1ccccc1)NC(=O)[C@@H]1CCCC[C@H]1N	none (no result: ALOX12 inh, PLK1 PBD block)
Cc1nn(-c2ccccc2)cc1/C=N/NC(N)=S	ALOX12 inh inconclusive
c1ccc(-c2nc(-c3ccncc3)n[nH]2)nc1	Sfp inh 14µM
O=C(Nc1c(-c2ccccc2)[nH][nH]c1=O)c1ccc2c(c1)OCO2	PLK1 PBD block inconclusive (no result: VDR inh, Sfp inh)
Cc1cccc2c1N(CCCOc1ccc(C(C)(C)C)cc1)C(=O)C2=O	VDR inh 40µM, Sfp inh inconclusive, PLK1 PBD block inconclusive (no result: ALOX12 inh)
Clc1ccc2c(c1)C(N1CCNCC1)Cc1ccccc1S2 (stereo not given)	none (no result: ALOX12 inh)
O=C(O)c1csc(N/N=C/c2ccc(Br)cc2)n1	ALOX12 inh 35.5µM, PLK1 PBD block inconclusive
CC(NC(=O)Cn1nc(-c2ccccc2)c2ccccc2c1=O)c1ccccc1 (stereo not given)	none
Clc1ccc(-n2nnnc2Sc2ncnc3sccc23)cc1	VDR inh 79.4µM, PLK1 PBD block 8.44µM (no result: Sfp inh)
c1ccc(CNc2cc(-c3ccoc3)ncn2)cc1	VDR inh 13µM, Sfp inh 32µM, ALOX12 inh inconclusive (no result: PLK1 PBD block)
C/C(Cl)=C\Cn1c(Nc2ccccc2)nc2c1c(=O)n(C)c(=O)n2C	ALOX12 inh inconclusive
N#CCCN(C(=O)CSc1ccc2c(c1)OCCO2)c1ccccc1	PLK1 PBD block 19µM
CCCCN1C(=O)C2(NNc3ccccc3O2)c2ccccc21 (stereo not given)	Sfp inh inconclusive, ALOX12 inh inconclusive
O=C1N2CCCc3cccc(c32)C12Nc1ccccc1S2 (stereo not given)	Sfp inh 50.1µM, ALOX12 inh 25.1µM, PLK1 PBD block 23.8µM
O=C(NC(=S)Nc1ccc(-c2ccccc2)cc1)c1ccccc1	ALOX12 inh inconclusive (no result: Sfp inh)
COc1ccccc1/C(C)=N/NC(=O)c1nnn(-c2nonc2N)c1C(C)C	VDR inh inconclusive, PLK1 PBD block 12µM
COC(=O)c1c(C)nc2ccccc2c1C(=O)O	VDR inh inconclusive
Cc1cc(/C=N/NC(=O)c2ccncc2)c(C)n1-c1ccccc1	none
CC(C)N1CCN(C2CCN(c3ccc4c(c3)CCC4)CC2)CC1CCO (stereo not given)	none (no result: VDR inh, Sfp inh, PLK1 PBD block)
Cc1ccc(Nc2ccc(NCc3ccccc3)nn2)cc1C	none
Cc1cc(C)nc(NNS(=O)(=O)c2ccc(Cl)cc2)n1	ALOX12 inh inconclusive (no result: Sfp inh)
O=C1C2C3C=CC(CC3)C2C(=O)N1c1ccc(F)cc1 (stereo not given)	none
Cc1ccc(SC2=C(Sc3ccc(C)cc3)C(=O)c3ccccc3C2=O)cc1	VDR inh inconclusive, Sfp inh 7.1µM, ALOX12 inh inconclusive, PLK1 PBD block 1.7µM
CCc1ccc(NC(=O)Cn2nc(C(F)(F)F)c3c2CCCC3)cc1	none (no result: Sfp inh, PLK1 PBD block)
COc1cccc(C(=O)NCC2CCCN(Cc3ccc(C)cc3)C2)c1OC (stereo not given)	none (no result: VDR inh, Sfp inh, PLK1 PBD block)
Cc1cc(Cl)ccc1OC(C)C(=O)Nc1ccc(S(=O)(=O)Nc2cnc3ccccc3n2)cc1 (stereo not given)	ALOX12 inh inconclusive, PLK1 PBD block 21µM
O=C1C(Nc2cccc(O)c2)=C(N2CCCCC2)C(=O)c2ccccc21	VDR inh inconclusive, Sfp inh 32µM, ALOX12 inh inconclusive
C/C(CC(C)(C)C1CCCCC1)=N\O	none (no result: VDR inh, Sfp inh, PLK1 PBD block)
CC(C)c1nc2sc3c(=O)[nH]c(=S)[nH]c3c2c2c1CCCC2	VDR inh 71µM, ALOX12 inh 25µM, PLK1 PBD block 24µM
Cc1cc(NC(=O)CCC(=O)N(CC(=O)NC2CCCC2)Cc2ccc3c(c2)OCO3)no1	none
CC(=O)c1c(C)[nH]c(=S)c(C#N)c1-c1ccc(Cl)cc1	VDR inh inconclusive, Sfp inh inconclusive
O=C(CCC(=O)c1cccs1)NNC(=O)c1ccccc1O	ALOX12 inh inconclusive (no result: Sfp inh)
CCOC(=O)CC1C(=O)NCCN1C(=S)NC(=O)c1ccccc1OC (stereo not given)	none
CC1CC(C)CN(C(=O)c2cn(C)c3ccc(S(=O)(=O)N(C)C)cc3c2=O)C1 (stereo not given)	none
CCC(=O)/C=C1/Sc2ccc(OC)cc2N1CCO	VDR inh inconclusive, PLK1 PBD block 13.4µM
CCCCC(=O)N1C(C)CCC1C (stereo not given)	PLK1 PBD block 23.8µM (no result: VDR inh, Sfp inh)
COCCN(C(=S)Nc1ccc(C)cc1C)C(C)c1cccs1 (stereo not given)	none
COc1cc(C(=O)N2CCN(S(=O)(=O)c3ccc(C)cc3)CC2)ccc1OCC(=O)N1CCOCC1	ALOX12 inh inconclusive (no result: Sfp inh)
CCOc1ccc(/C(O)=C2\C(=O)C(=O)N(c3nccs3)C2c2ccc(C)cc2)cc1 (stereo not given)	ALOX12 inh 6.31µM (no result: VDR inh, Sfp inh, PLK1 PBD block)
CCc1oc(C(=O)O)cc1COC	none
N#Cc1ccccc1OCc1ccc(C(N)=O)cc1	none (no result: VDR inh, Sfp inh, PLK1 PBD block)
O=C(CCc1cn(Cc2ccccc2F)c2ccccc12)NCc1ccc(Cl)cc1	none (no result: Sfp inh, PLK1 PBD block)
O=C(NCCO)Nc1ccc2nc(-c3ccco3)c(-c3ccco3)nc2c1	Sfp inh 18µM (no result: VDR inh, ALOX12 inh, PLK1 PBD block)
CN(C)S(=O)(=O)c1ccc(C(=O)Nc2ccc(-n3nncc3-c3ccccc3)cc2)cc1	ALOX12 inh inconclusive (no result: Sfp inh, PLK1 PBD block)
O=C(N=C1c2ccccc2CN1c1ccccc1)c1cccc([N+](=O)[O-])c1	none
CCOc1ccc(N2CC(C(=O)Nc3nnc(CC)s3)CC2=O)cc1 (stereo not given)	Sfp inh 56.2µM, ALOX12 inh inconclusive
Oc1ccccc1C1CC(c2cccs2)=NC(c2cccc(Br)c2)N1 (stereo not given)	VDR inh 71µM
CC(C)N(Cc1cnn(C)c1)Cc1nc(COc2ccccc2)no1	PLK1 PBD block 21.2µM

Screens deposited in PubChem by National Center for Advancing Translational Sciences (NCATS).
